Results taken from PMC4336329 (PLoS ONE, 2015).
Among all 310,000 compounds or so, about 14,000 (4.5%) showed an effect of 50% or more. The effect is printed as a negative number. This is one part of a sample in which strong results are shown more often than they occur.

biological target: human ether-à-go-go-related gene (hERG) potassium channel (human, UniProt Q12809); experiment: primary screen, population patch clamp on CHO cells stably expressing hERG; higher = less effect of the substance
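Further: peak tail current of the secondary pulse compared with the same well before compound.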

Sequence of human ether-à-go-go-related gene (hERG) potassium channel (Q12809 whole entry, looked up): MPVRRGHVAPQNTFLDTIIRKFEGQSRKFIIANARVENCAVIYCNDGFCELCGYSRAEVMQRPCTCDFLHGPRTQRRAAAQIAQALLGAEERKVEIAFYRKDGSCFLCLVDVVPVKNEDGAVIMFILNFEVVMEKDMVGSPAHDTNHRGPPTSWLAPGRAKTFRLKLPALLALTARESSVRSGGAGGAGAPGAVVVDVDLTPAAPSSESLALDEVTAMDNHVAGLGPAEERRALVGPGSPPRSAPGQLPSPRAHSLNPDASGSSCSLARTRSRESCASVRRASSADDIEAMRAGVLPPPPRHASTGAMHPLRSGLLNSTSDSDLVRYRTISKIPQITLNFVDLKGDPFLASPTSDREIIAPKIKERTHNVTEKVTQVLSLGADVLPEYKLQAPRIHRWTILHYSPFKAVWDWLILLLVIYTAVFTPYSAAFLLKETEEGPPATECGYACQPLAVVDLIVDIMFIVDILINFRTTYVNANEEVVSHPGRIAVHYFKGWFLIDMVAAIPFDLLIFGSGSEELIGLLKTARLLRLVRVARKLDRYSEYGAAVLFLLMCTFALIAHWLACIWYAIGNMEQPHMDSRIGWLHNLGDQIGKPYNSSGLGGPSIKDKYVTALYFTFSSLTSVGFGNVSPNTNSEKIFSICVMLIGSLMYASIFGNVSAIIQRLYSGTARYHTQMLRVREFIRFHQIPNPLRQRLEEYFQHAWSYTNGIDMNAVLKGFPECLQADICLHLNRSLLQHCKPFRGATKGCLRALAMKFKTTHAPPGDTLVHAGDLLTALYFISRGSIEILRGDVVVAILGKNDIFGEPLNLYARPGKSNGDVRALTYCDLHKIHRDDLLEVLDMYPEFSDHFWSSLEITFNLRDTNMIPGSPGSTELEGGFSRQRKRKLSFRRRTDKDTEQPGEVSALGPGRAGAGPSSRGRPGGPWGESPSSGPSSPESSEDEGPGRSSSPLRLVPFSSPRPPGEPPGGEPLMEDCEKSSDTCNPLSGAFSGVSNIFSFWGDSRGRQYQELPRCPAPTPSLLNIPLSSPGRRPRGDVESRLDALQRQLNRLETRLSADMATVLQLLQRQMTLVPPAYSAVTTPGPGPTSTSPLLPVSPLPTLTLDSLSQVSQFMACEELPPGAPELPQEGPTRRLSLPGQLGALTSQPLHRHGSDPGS

Row | Structure (SMILES) | hERG current change (%, negative = inhibition) at 10uM
1 | COc1ccc(NC(C)=O)cc1NS(=O)(=O)c1ccc2c(c1)OCCO2 | 21.4%
2 | CC(NC(=O)C1CCC(CNC(=O)[C@@H]2Cc3ccccc3CN2)CC1)c1ccccc1 (some centres unmarked) | -4.23%
3 | O=[N+]([O-])c1cccc(C(=Nc2cccc(Cl)c2)NO)c1 | -20%
4 | CCCCN(C)CCNC(=O)CN1C(=O)CSc2ccc(S(=O)(=O)N3CCOCC3)cc21 | 2.2%
5 | OCCC1CN(Cc2ccc3nsnc3c2)CCN1C1CCCC1 (centres unmarked) | -25%
6 | CCN1CCCC1CN(Cc1cc2cc(C)ccc2[nH]c1=O)C(=O)Nc1ccccc1OC (centres unmarked) | -60%
7 | CC(=O)NC1CC2CCC(C1)N2Cc1ccc(C)cc1 (centres unmarked) | -25.4%
8 | O=C(NCCNS(=O)(=O)c1ccccc1)N1CCOCC1 | 18.3%
9 | O=C1CCc2cc(S(=O)(=O)NC3CCCCC3)cc3c2N1CC3 | 1.44%
10 | Cc1ccc(NC(=O)CCN2C(=O)c3ccccc3C2=O)cc1C | 4.19%
11 | CCC(NC(=O)c1ccc([N+](=O)[O-])cc1[N+](=O)[O-])c1ccccc1 (centres unmarked) | -56%
12 | O=C1c2ccc3c4c(ccc(c24)C(=O)N1c1cccc(O)c1)C(=O)N(c1cccc(O)c1)C3=O | 8.86%
13 | O=C(O)c1ccc(CSc2nnc(-c3ccco3)o2)cc1 | 2.07%
14 | CN1CCN(CC(=O)Nc2ccc(Cl)cc2C(=O)c2ccccc2)CC1 | -77.2%
15 | CCOC(=O)c1[nH]cnc1C(=O)Nc1ccc([N+](=O)[O-])cc1 | 4.57%
16 | CC(=O)c1ccc(N2CCN(C(=O)COc3ccc4c(c3)CCC4)CC2)cc1 | -34%
17 | CCCn1c(SCC(=O)NCc2ccccc2)n[nH]c1=O | 7.49%
18 | CN(C)S(=O)(=O)c1ccc(NC(=O)CN2CCC(Cc3ccccc3)CC2)cc1 | -32.8%
19 | Cc1cc(C)cc(Oc2ccc(-c3nnc(-c4ccccc4)o3)cc2[N+](=O)[O-])c1 | 7.94%
20 | Cc1c(Cl)cccc1NC(=S)N1CC2CC(C1)c1cccc(=O)n1C2 (centres unmarked) | -4.67%
21 | CC(C)NC(=O)Cn1nnc(-c2ccc(Cl)cc2)n1 | 4.9%
22 | CCOc1cc2[nH]c(=O)n(CCCN3CCN(c4ccc(OC)cc4)CC3)c(=O)c2cc1OCC | -67.8%

Row | Structure (SMILES) | hERG current change (%, negative = inhibition) at 10uM
23 | CC(C)c1ccc(/C=C2\SC(N3CCCC3)=NC2=O)cc1 | -37.1%
24 | CCC(=O)Nc1ccc(NC(=O)c2cccc3ccccc23)cc1 | 23.9%
25 | C[C@H]1CN=C(N(C)C)N1CCc1ccc(F)cc1 | -12.4%
26 | CN1CCN(c2ccc(NC(=O)COc3ccccc3Cl)cc2)CC1 | -29.2%
27 | Cc1ccc(C)c(CN2CCC(n3nccc3NC(=O)CCCc3ccccc3)CC2)c1 | -54.8%
28 | COc1ccc(-c2ccc(NC(=O)c3ccco3)cc2)nn1 | 5.79%
29 | CC(C)C(NC(=O)c1ccc(C(C)(C)C)cc1)C(=O)NC1=NCCS1 (centres unmarked) | -6.13%
30 | O=C(Nc1c2c(nc3ccccc13)CCCC2)c1ccccc1Br | 4.09%
31 | O=C(CCCc1nc2ccccc2s1)NCc1cccnc1 | 0.483%
32 | COc1cc(/C=C/C(=O)O)ccc1OCc1ccc([N+](=O)[O-])cc1 | 21.8%
33 | Cc1ccc(-n2c(SCC(=O)NCC3CCCO3)nnc2-c2ccoc2C)cc1 (centres unmarked) | -55.6%
34 | O=C(NCc1ccc(OC(F)(F)F)cc1)C1CC2Cn3c(nc4ccccc43)C2N1Cc1ccccc1 (centres unmarked) | -62.1%
35 | NC(=O)C1CCN(C(=O)COc2ccc3c(c2)oc(=O)c2ccccc23)CC1 | 3.62%
36 | COc1ccc(S(=O)(=O)Cc2ccc(C(=O)N3CCN(c4ccccn4)CC3)o2)cc1 | -27.9%
37 | O=C(OCC(=O)N1CCCC1=O)c1cc(S(=O)(=O)N2CCOCC2)ccc1F | -22.5%
38 | CCOC(=O)C1CCCN(C(=O)c2ccc(Cl)c(S(=O)(=O)N3CCCCC3)c2)C1 (centres unmarked) | -13.8%
39 | O=C1Nc2ccc(Br)cc2C(c2ccc(Cl)cc2)=NC1O (centres unmarked) | -56.5%
40 | CCNCCNc1ccc([N+](=O)[O-])c2cccnc12 | -22.8%
41 | Cl.OC(COCC1COc2ccccc2O1)CN1CCN(c2ccc(F)cc2)CC1 (centres unmarked) | -79.3%
42 | CCN(CC)CCCNC(=O)C(C)n1nc(C)c2sc3ccccc3c2c1=O (centres unmarked) | -19.7%
43 | Cc1ccc(NC(=O)c2ccc3c(=O)n4c(nc3c2)CCCCC4)cc1F | -24.6%
44 | CC1CC(C)CN(C(=O)CCC(=O)Nc2nnc(C(C)C)s2)C1 (centres unmarked) | 12.6%
